The values below come from PubChem BioAssay (NCI).

Among the test systems are DU-145 prostate; K-562 leukemia; MALME-3M melanoma; MDA-MB-231 breast; RXF 393 renal; SF-268 CNS; SF-295 CNS; SF-539 CNS; UACC-257 melanoma; M14 melanoma.
Assay in all cases: NCI-60 one-dose screen, 48 h (100 = growth as untreated, 0 = no growth, -100 = all killed)
What all share (details): 10 µM unless noted

About 83,000 compounds went through this panel and 20% of them were active in at least one assay; those are over-represented in the sample as a whole.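 For each line, cells grew in 96-well plates with the test compound present at a single concentration for 48 hours.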 A number with no mark means an inactive call. Active and inactive are the calls of the source. The calls were made as follows: active = growth percent below 10; inactive = the rest.

With `Fc1ccc2c(c1)c(-c1nc(-c3c[nH]c4ncccc34)cs1)cn2CCN1CCOCC1`, the growth in the experiment with DU-145 prostate is 77%; in the experiment on K-562 leukemia, 18.6%; in the experiment on MALME-3M melanoma, 74.2%; in the experiment on MDA-MB-231 breast, 42.6%; with RXF 393 renal, 61.6%; in the experiment with SF-268 CNS it was 56.6%. Also, the growth is 62% with SF-295 CNS, 55.1% in the experiment on SF-539 CNS, 97.2% with UACC-257 melanoma and 41.6% in the experiment with M14 melanoma.

As to `Cc1c(C)c([N+](=O)[O-])c(C)c(C)c1[N+](=O)[O-]`, the growth in the experiment with DU-145 prostate was 108%; with K-562 leukemia, 102%; in the experiment on MALME-3M melanoma, 138%; in the experiment with MDA-MB-231 breast, 108%; in the experiment with RXF 393 renal, 112%; in the experiment on SF-268 CNS it was 100%. Moreover, the growth was 101% in the experiment on SF-295 CNS, 108% with SF-539 CNS, 99.5% in the experiment on UACC-257 melanoma and 115% with M14 melanoma.

`O=C1C2CC=CCC2C(=O)N1SC(Cl)(Cl)Cl` (stereo not given): the growth in the experiment on DU-145 prostate was 109%; in the experiment with K-562 leukemia it was 45.1%; in the experiment on MALME-3M melanoma, 81.8%; in the experiment on MDA-MB-231 breast it was 103%; in the experiment on RXF 393 renal, 63.6%; in the experiment with SF-268 CNS, 104%. In addition, the growth was 134% in the experiment on SF-295 CNS, 91.3% in the experiment on SF-539 CNS, 105% in the experiment with UACC-257 melanoma and 92.1% in the experiment on M14 melanoma.

Take `COc1ccc(/C=C\c2cc(OC)c(OC)c(OC)c2)cc1NS(=O)(=O)c1ccc(Cl)cc1`: the growth in the experiment with DU-145 prostate is 94%; in the experiment with K-562 leukemia, 36.8%; in the experiment on MALME-3M melanoma, 59.5%; in the experiment with MDA-MB-231 breast, 66%; in the experiment with RXF 393 renal it was 65.8%; with SF-268 CNS, 79.4%. In addition, the growth is 69.3% with SF-295 CNS, 82.6% with SF-539 CNS, 69% with UACC-257 melanoma and 62.4% in the experiment with M14 melanoma.

Take `O=C(CC1(O)C(=O)Nc2ccc(Br)cc21)c1ccc(C(=O)NCC2CCC3(CC2)OOC2(CCCCC2)OO3)cc1` (stereo not given): the growth was 59.1% in the experiment with DU-145 prostate; -61% (active) in the experiment on K-562 leukemia; -7.48% (active) with MALME-3M melanoma; 56.8% in the experiment with MDA-MB-231 breast; 69.5% in the experiment with RXF 393 renal; 47.8% in the experiment with SF-268 CNS. The growth was 69.1% with SF-295 CNS, 55% with SF-539 CNS, 49.4% with UACC-257 melanoma and 61.6% in the experiment with M14 melanoma.

As for `COc1ccc(/C=C\c2cc(OC)c(OC)c(OC)c2)c(NS(=O)(=O)c2ccc(F)cc2)c1O`, the growth in the experiment with DU-145 prostate is -19.1% (active); with K-562 leukemia it was 18.3%; in the experiment with MALME-3M melanoma, 94.3%; in the experiment on MDA-MB-231 breast, 8.05% (active); with RXF 393 renal, 23.5%; in the experiment with SF-268 CNS, 15.1%. For the same molecule, the growth with SF-295 CNS is 4.99% (active); in the experiment on SF-539 CNS, 2.76% (active); with UACC-257 melanoma, 66.5%; in the experiment with M14 melanoma it was 6.43% (active).

For the molecule `CC1CN1CCCCN1CC1C` (stereo not given), the growth with DU-145 prostate is 105%; with K-562 leukemia, 83.6%; in the experiment on MALME-3M melanoma it was 103%; in the experiment on MDA-MB-231 breast, 125%; with RXF 393 renal, 115%; in the experiment with SF-268 CNS, 98.6%. In addition, the growth with SF-295 CNS is 101%; with SF-539 CNS, 103%; with UACC-257 melanoma, 83.9%; in the experiment on M14 melanoma, 107%.

In the case of `CC(=O)O[C@H](C[C@H](C(C)C)N(C)C(=O)[C@@H](NC(=O)[C@H]1CCCCN1C)C(C)C)c1nc(C(=O)N[C@@H](Cc2ccccc2)C[C@H](C)C(=O)O)c(C(C)C)s1`, the growth in the experiment with DU-145 prostate is -0.791% (active); with K-562 leukemia it was 6.34% (active); in the experiment on MALME-3M melanoma, 64.9%; in the experiment on MDA-MB-231 breast, 12.9%; in the experiment on RXF 393 renal, 44.1%; in the experiment with SF-268 CNS, 27.7%. Further, the growth in the experiment on SF-295 CNS was -0.193% (active); with SF-539 CNS, -10.7% (active); with UACC-257 melanoma, 41.5%; in the experiment with M14 melanoma, 4.52% (active).

For the molecule `Cn1cccc1C1CC(=O)N(CCC[Se]C#N)C1=O` (stereo not given), the growth is -76% (active) in the experiment on DU-145 prostate; 16.2% with K-562 leukemia; -30.1% (active) in the experiment with MALME-3M melanoma; -45.3% (active) in the experiment on MDA-MB-231 breast; -48.7% (active) in the experiment with RXF 393 renal; -31.8% (active) with SF-268 CNS. The growth in the experiment with SF-295 CNS was -58.2% (active); in the experiment with SF-539 CNS it was -81.2% (active); in the experiment with UACC-257 melanoma, -70.6% (active); with M14 melanoma, 4.09% (active).

`COC(=O)C12CC(NC(=O)c3csc([C@@H](C[C@H](C(C)C)N(C)C(=O)[C@@H](NC(=O)[C@H]4CCCCN4C)C4CC4)OC(C)=O)n3)(C1)C2`: the growth in the experiment with DU-145 prostate is 4.38% (active); with K-562 leukemia it was 7.65% (active); in the experiment with MALME-3M melanoma, 70%; with MDA-MB-231 breast, -0.474% (active); in the experiment with RXF 393 renal, 14.5%; with SF-268 CNS, 21.9%. Also, the growth was 6.6% (active) in the experiment on SF-295 CNS, -28.5% (active) with SF-539 CNS, 42.2% in the experiment on UACC-257 melanoma and 14.8% with M14 melanoma.

With `CCOC(=O)[C@@H](C)C[C@H](Cc1ccccc1)NC(=O)c1csc([C@@H](C[C@H](C(C)C)N(C)C(=O)[C@H](CC)NC(=O)[C@H]2CCCCN2C)OC(C)=O)n1`, the growth in the experiment with DU-145 prostate was 5.21% (active); in the experiment with K-562 leukemia, 6.71% (active); with MALME-3M melanoma, 71.7%; in the experiment with MDA-MB-231 breast, 5.4% (active); in the experiment on RXF 393 renal, 28.8%; in the experiment with SF-268 CNS, 29.1%. The growth in the experiment with SF-295 CNS is 1.53% (active); in the experiment with SF-539 CNS, -9.33% (active); in the experiment with UACC-257 melanoma it was 39.1%; in the experiment on M14 melanoma it was -25.7% (active).

Turning to `COC(=O)[C@@H](C)C[C@H](Cc1ccccc1)NC(=O)c1csc([C@@H](C[C@H](C(C)C)N(C)C(=O)[C@@H](NC(=O)[C@H]2CCCN2C)C2CC2)OC(C)=O)n1`, the growth was 8.13% (active) in the experiment on DU-145 prostate; 4.01% (active) in the experiment on K-562 leukemia; 64.2% in the experiment with MALME-3M melanoma; 6.59% (active) in the experiment on MDA-MB-231 breast; 81.3% with RXF 393 renal; 15.9% with SF-268 CNS. In addition, the growth is 0.995% (active) with SF-295 CNS, -14.6% (active) in the experiment on SF-539 CNS, 56.9% with UACC-257 melanoma and 5.11% (active) with M14 melanoma.
